Screen size: about 5,500 compounds; about 2,000 (36%) were called active. Inconclusive results (about 18%) are left out. No stated cut-off is given here; in the data, active means normalized growth mostly below about 0.91 (no sharp cut-off); inconclusive means no clear call, values can overlap the other calls; inactive means mostly above about 0.92. The list shows a part of the results.
Test: chemical genetic growth profiling, strain panel (AID 1159580);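 further: tested at 20 µM; growth read once vehicle control cultures reached saturation at 30 °C; 1 = growth at the plate median or of vehicle wells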
Conditions: S. cerevisiae deletion strains, growth OD

Measured: normalized growth

CO/N=C(\C(=O)NC1C(=O)N2C(C(=O)OC(C)OC(C)=O)=C(COC(N)=O)CSC12)c1ccco1 (stereo not given)
inactive: locus YAL021C, strain ccr4, stronger effect = lower value 0.994 | locus YAL026C, strain drs2, stronger effect = lower value 0.996 | locus YAL030W, strain snc1, stronger effect = lower value 0.998 | locus YBL061C, strain skt5, stronger effect = lower value 0.992 | locus YBR009C, strain hhf1, stronger effect = lower value 0.994 | locus YBR023C, strain chs3, stronger effect = lower value 0.988 | locus YBR171W, strain sec66, stronger effect = lower value 0.983 | locus YBR231C, strain swc5, stronger effect = lower value 1 | locus YBR279W, strain paf1, stronger effect = lower value 0.991 | locus YCL011C, strain gbp2, stronger effect = lower value 0.997 | locus YCL016C, strain dcc1, stronger effect = lower value 0.985 | locus YCL061C, strain MRC1, stronger effect = lower value 0.99 | locus YCL069W, strain vba3, stronger effect = lower value 0.989 | locus YCR088W, strain abp1, stronger effect = lower value 0.994 | locus YDL005C, strain med2, stronger effect = lower value 0.985 | locus YDL040C, strain nat1, stronger effect = lower value 0.995 | locus YDR001C, strain nth1, stronger effect = lower value 1 | locus YDR069C, strain doa4, stronger effect = lower value 0.994 | locus YDR137W, strain rgp1, stronger effect = lower value 0.996 | locus YDR159W, strain sac3, stronger effect = lower value 0.996 | locus YDR195W, strain ref2 0.985 | locus YDR297W, strain sur2, stronger effect = lower value 1 | locus YDR334W, strain swr1, stronger effect = lower value 1 | locus YDR335W, strain msn5, stronger effect = lower value 0.996 | locus YDR392W, strain spt3, stronger effect = lower value 0.993 | locus YEL003W, strain gim4, stronger effect = lower value 0.998 | locus YEL037C, strain rad23, stronger effect = lower value 0.997 | locus YEL061C, strain CIN8 (second series), stronger effect = lower value 0.999 | locus YER015W, strain faa2, stronger effect = lower value 1 | locus YER016W, strain bim1, stronger effect = lower value 0.99 | locus YER111C, strain swi4, stronger effect = lower value 0.986 | locus YER155C, strain BEM2 (second series), stronger effect = lower value 0.991 | locus YFR010W, strain ubp6, stronger effect = lower value 0.998 | locus YGL167C, strain pmr1, stronger effect = lower value 0.989 | locus YGL173C, strain kem1, stronger effect = lower value 0.985 | locus YGL227W, strain vid30, stronger effect = lower value 0.981 | locus YGL240W, strain doc1, stronger effect = lower value 1.01 | locus YGL253W, strain hxk2, stronger effect = lower value 1 | locus YHR013C, strain ard1, stronger effect = lower value 0.998 | locus YHR027C, strain rpn1, stronger effect = lower value 0.994 | locus YHR030C, strain SLT2, stronger effect = lower value 1.03 | locus YHR079C, strain IRE1, stronger effect = lower value 1.05 | locus YHR142W, strain chs7, stronger effect = lower value 0.99 | locus YJL092W, strain hpr5, stronger effect = lower value 0.993 | locus YJL095W, strain BCK1 (second series), stronger effect = lower value 0.997 | locus YJL095W, strain BCK1, stronger effect = lower value 1.01 | locus YJL115W, strain asf1, stronger effect = lower value 0.996 | locus YJL129C, strain trk1, stronger effect = lower value 0.987 | locus YJL154C, strain vps35, stronger effect = lower value 1.01 | locus YJL164C, strain tpk1, stronger effect = lower value 0.996 | locus YJL166W, strain qcr8, stronger effect = lower value 0.996 | locus YJL187C, strain SWE1, stronger effect = lower value 1 | locus YJR066W, strain TOR1, stronger effect = lower value 0.989 | locus YKL160W, strain elf1, stronger effect = lower value 0.997 | locus YKR026C, strain gcn3, stronger effect = lower value 0.983 | locus YKR091W, strain srl3, stronger effect = lower value 0.998 | locus YLL001W, strain dnm1, stronger effect = lower value 0.981 | locus YLL026W, stronger effect = lower value 0.991 | locus YLL041C, strain sdh2, stronger effect = lower value 0.993 | locus YLR027C, strain aat2, stronger effect = lower value 0.992 | locus YLR113W, strain HOG1, stronger effect = lower value 1 | locus YLR221C, strain rsa3, stronger effect = lower value 0.995 | locus YLR258W, strain gsy2, stronger effect = lower value 0.995 | locus YLR262C, strain YPT6 (second series), stronger effect = lower value 0.985 | locus YLR320W, strain mms22, stronger effect = lower value 0.986 | locus YLR342W, strain FKS1, stronger effect = lower value 0.988 | locus YLR357W, strain rsc2, stronger effect = lower value 1.02 | locus YLR370C, strain arc18, stronger effect = lower value 0.987 | locus YLR384C, strain iki3, stronger effect = lower value 1 | locus YML120C, strain ndi1, stronger effect = lower value 0.996 | locus YMR058W, strain fet3, stronger effect = lower value 0.996 | locus YMR125W, strain sto1, stronger effect = lower value 0.985 | locus YMR129W, stronger effect = lower value 0.995 | locus YMR205C, strain PFK2, stronger effect = lower value 0.991 | locus YMR231W, strain pep5, stronger effect = lower value 0.989 | locus YNL071W, strain lat1, stronger effect = lower value 1 | locus YNL183C, strain NPR1, stronger effect = lower value 0.99 | locus YNL209W, strain ssb2, stronger effect = lower value 0.995 | locus YNL248C, strain rpa49, stronger effect = lower value 0.987 | locus YNL322C, strain KRE1 (second series), stronger effect = lower value 0.99 | locus YNR049C, strain mso1, stronger effect = lower value 0.992 | locus YOR001W, strain rrp6, stronger effect = lower value 0.999 | locus YOR070C, strain gyp1, stronger effect = lower value 0.929 | locus YOR080W, strain dia2, stronger effect = lower value 1 | locus YOR083W, strain WHI5, stronger effect = lower value 0.996 | locus YOR106W, strain vam3, stronger effect = lower value 0.988 | locus YOR231W, strain MKK1, stronger effect = lower value 1.04 | locus YOR265W, strain rbl2, stronger effect = lower value 0.991 | locus YOR270C, strain vph1, stronger effect = lower value 1 | locus YOR290C, strain snf2, stronger effect = lower value 1 | locus YPL051W, strain arl3, stronger effect = lower value 0.999 | locus YPL078C, strain atp4, stronger effect = lower value 0.995 | locus YPL106C, strain sse1, stronger effect = lower value 0.981 | locus YPL240C, strain hsp82, stronger effect = lower value 0.994 | locus YPL256C, strain CLN2, stronger effect = lower value 1.07

From PubChem BioAssay AID1159580 (chemical genetic matrix, 2015)
